# Source: PubChem BioAssay AID720706 (Broad Institute, 2013)
# “And” between values parts separate entries of the source, which are not always exact repeats. Identical values can stand only once. The campaign covered roughly 350,000 compounds. About 5,500 (1.6%) were called active.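 How the source made its calls: active means significant combined selectivity score with lowered wild-type GFP, culture density cut under 30%, mutant RFP and density less affected; inactive means any of these conditions unmet.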 This excerpt belongs to a sample that is enriched for actives.
# Assay: GFP drop in mixed WT/humanized-ribosome E. coli culture – GFP/RFP fluorescence, OD600, single point, bacterial rRNA inhibitor project, primary screen (AID 720706)
# Conditions: E. coli WT GFP vs humanized-ribosome RFP mutants, 24 h; GFP signal change (wild-type ribosome): stronger effect = lower value, DMSO median 0, no signal -100; OD600 change: measured here: OD600 growth, DMSO median 0, no signal -100; RFP signal change: measured here: RFP humanized mutant strains, DMSO median 0, no signal -100, concentration not given here
Compound,GFP signal change (wild-type ribosome),OD600 change,RFP signal change
O=C(NCC[C@H]1CC[C@@H](NC(=O)c2cnccn2)[C@H](CO)O1)Nc1ccc(Cl)cc1,-40.4% (inactive),-66.2%,9.29%
CN(Cc1ccccc1)C(=O)CSc1nc2ccccc2[nH]1,-2.78% (inactive),2.36%,-0.812%
COc1ccc(CN(C)C[C@H]2Oc3ccc(NS(=O)(=O)c4ccc(Cl)cc4)cc3CC(=O)N([C@@H](C)CO)C[C@H]2C)cc1,-45.9% (active),-36.8%,-1.42%
COCC(=O)N[C@H]1C=C[C@H](CC(=O)N2CCCCC2)O[C@H]1CO,0.044% (inactive),2.08%,0.319%
CC1(C(=O)NS(=O)(=O)c2ccc3ccccc3c2)CCN1C(=O)C1(c2ccc(Cl)cc2)CCC1 (centres undefined),-33.2% (inactive),-59.6%,-12.6%
COc1ccc(NC(=O)N[C@@H]2CC[C@H](CCn3cc(-c4ccc(OC)cc4)nn3)O[C@@H]2CO)cc1,-3.5% (inactive),-6.01%,3.35%
COc1ccc(CN2CCN(Cc3ccc(OC)c(OC)c3OC)CC2)cc1,13.2% (inactive),19.1%,-0.244%
CCC(=O)Nc1ccc2c(c1)C(=O)N(C)[C@@H]1CC[C@H](CC(=O)NCCc3ccncc3)O[C@@H]1CO2,2.16% (inactive),15.1%,-1.34%
N#CCC(=O)N/N=C/c1cn(Cc2ccc3ccccc3c2)c2ccccc12,1.46% (inactive),-2.06%,0.715%
CO[C@@H]1CN(C)C(=O)c2cc(NS(=O)(=O)c3ccc(C)cc3)ccc2OC[C@H](C)N(Cc2nccs2)C[C@@H]1C,-2.96% (inactive),-14.7%,7.3%
O=C(NCc1ccccc1)c1cccc(NC(=O)C2CCCCC2)c1,-29.5% (active),-22.2%,-7.71%
COc1ccccc1C1CCN(C(=S)Nc2ccc(Br)cc2)CC1,-36.8% (active),-23.8%,-10.2%
O=C1Oc2ccccc2C(=O)/C1=C/c1ccccc1O,-24% (active),-16.1%,-3.67%
Cc1cc(C)c2cc(CN(Cc3cccs3)Cc3nnnn3CC3CCCO3)c(=O)[nH]c2c1 (centres undefined),-37.2% (active),-22.2%,-2.73%
CC(=O)Nc1ccc(C=CC(=O)c2ccc([N+](=O)[O-])cc2)cc1,5.97% (inactive),7.9%,-0.138%
CN(/N=C/c1ccccc1)C(=S)c1ccccc1,-28.9% (active),-13.5%,-2.92%
C[C@@H]1CN([C@H](C)CO)C(=O)c2cc(NC(=O)C3CCCCC3)ccc2O[C@@H]1CN(C)CC1CCCCC1,0.0895% (inactive),5.96%,0.317%
Cc1ccc(CNC(=O)CC2Sc3ccccc3NC2=O)cc1 (centres undefined),11.2% (inactive),14.1%,3.46%
COCC(=O)N(C)C[C@H]1[C@@H](c2ccccc2)[C@H](CO)N1C(=O)Cc1ccncc1,4.17% (inactive),8.74%,0.341%
COc1cccc(S(=O)(=O)N2[C@@H]3CNC[C@H]2C3c2ccc(-c3ccccc3OC)cc2)c1 (some centres undefined),-57.9% (inactive) and 6.81% (inactive),-76.9% and 4.62%,-12.3% and 0.158%
O=[N+]([O-])c1cc(Br)c(O)c(/C=N/Nc2nc3ccccc3s2)c1,-26.6% (active),-18.1%,3.75%

Compound,GFP signal change (wild-type ribosome),OD600 change,RFP signal change
Cc1ccc(S(=O)(=O)N2CCN(c3ccccc3)CC2)cc1C,-16.3% (inactive),-15.2%,-8.46%
Cc1ccccc1-c1cnc2c(c1)C(=O)N([C@H](C)CO)C[C@H](C)[C@@H](CN(C)C(=O)c1ccccc1)O2,-6.69% (inactive),1.45%,1.42%
CC(C)NC(=O)/C(C#N)=C\c1ccc(N(C)C)c(Br)c1,-19.9% (active),-12.4%,3.85%
N#Cc1ccc(-c2ccc(C3[C@@H]4CN(S(=O)(=O)c5cccc(Cl)c5)C[C@H]3N4)cc2)cc1 (some centres undefined),-35.6% (inactive),-51%,-3.29%
COCCNc1cc(-c2ccccc2)nc2cc(-c3cccc(F)c3)nn12,-14.8% (active),8.3%,-4.74%
CN(C)CCN(C(=O)C1=COCCO1)c1nc2ccc(Cl)cc2s1,2.56% (inactive),-1.62%,-1.96%
COCCNC(=O)C[C@H]1C[C@H]2c3cc(NS(C)(=O)=O)ccc3O[C@H]2[C@H](CO)O1,3.03% (inactive),-0.685%,-2.39%
COc1cccc(NS(=O)(=O)c2ccc(-c3coc(C)n3)cc2)c1,-28.4% (active),-10.5%,9.54%
Cc1ccc(-c2ccc([C@H]3[C@H]4CN(S(=O)(=O)c5cccc(F)c5)CC(=O)N4[C@H]3CO)cc2)cc1,1.77% (inactive),8.11%,-0.692%
O=C(Nc1ccccc1)N1C[C@H]2[C@@H](c3ccccc31)[C@H](CO)N2Cc1ccc(F)cc1,-4.61% (inactive),-3.58%,0.773%
O=C(CC1CC1)N1[C@@H](CO)[C@H](c2ccccc2)C12CN(Cc1cccnc1)C2,1.16% (inactive),-2.09%,1.37%
O=C(/C=C/c1ccc(Cl)cc1)N1CCN(c2ccccc2[N+](=O)[O-])CC1,-31% (inactive),-42.6%,-26.6%
CCCC#Cc1cnc2c(c1)C(=O)N([C@H](C)CO)C[C@H](C)[C@H](CN(C)S(=O)(=O)c1cn(C)cn1)O2,7.7% (inactive),7.52%,-1.55%
COC(=O)c1ccc(/C=C2/C(=O)Oc3ccccc32)cc1,5.01% (inactive),8.63%,-1.53%
O=C(c1ccccc1)N1CC(=O)N2[C@@H](CO)[C@H](c3ccc(C#CC4CC4)cc3)[C@@H]2C1,4.2% (inactive),0.601%,-2.44%
Cc1nnc(SCC(=O)Nc2cccc(N)c2)n1-c1ccccc1,6.38% (inactive),12%,4.46%
COC(=O)C[C@@H]1CC[C@@H]2[C@H](COc3ccc(NS(=O)(=O)c4ccccc4F)cc3C(=O)N2C)O1,-1.08% (inactive),1.69%,1.71%
C=CCC1(C#N)C(=S)NC(C)=C(C(=O)OCC)C1c1ccccc1 (centres undefined),-26.3% (active),-19.2%,-3.7%
Cc1ccccc1-c1ccc([C@H]2[C@H](CO)N3C(=O)CN(C(=O)c4cccnc4)C[C@@H]23)cc1,-0.83% (inactive),-6.48%,5.21%
CCCN(CC1CC1)C(=S)NC(=O)c1ccccc1Br,-22.1% (active),-12%,-8.89%
Cc1ccc2cc(/C=N/Nc3ccc(C(=O)O)cc3)c(Cl)nc2c1,8.25% (inactive),-7.45%,2.99%

Compound,GFP signal change (wild-type ribosome),OD600 change,RFP signal change
O=C(C[C@H]1C[C@H]2c3cc(NC(=O)Nc4ccc(C(F)(F)F)cc4)ccc3O[C@H]2[C@@H](CO)O1)NCc1cccnc1,3.1% (inactive),2.56%,-0.972%
C[C@@H]1CN([C@H](C)CO)C(=O)c2cc(-c3cccc(F)c3)cnc2O[C@H]1CN(C)C(=O)Nc1ccccc1F,-2.5% (inactive),-5.06%,-1.42%
CCOc1cc(NS(=O)(=O)c2ccc(OC)cc2)c(OCC)cc1NC(C)=O,12.2% (inactive),0.765%,1.03%
Cc1nn(-c2ccccc2)c(Cl)c1/C=N/NC(=O)c1nn(C)cc1[N+](=O)[O-],-30.3% (active),4.85%,0.73%
C[C@@H]1CN([C@@H](C)CO)C(=O)Cc2cc(NC(=O)Nc3ccc(C(F)(F)F)cc3)ccc2O[C@H]1CN(C)Cc1ccc(C(=O)O)cc1,-4.09% (inactive),-39.2%,-9.85%
COc1ccc2c3c(n(C)c2c1)[C@@H](CO)N(C(=O)c1cccnc1)CC31CCN(C(=O)c2cccnc2)CC1,2.76% (inactive),15.2%,-2.73%
CC[C@@H]1CC=CC[C@H](C)Oc2ccccc2C(=O)N(C)[C@H](Cc2ccccc2)C(=O)N1 (mixture of isomers),-6.42% (inactive),-18.3%,-6.01%
O=C(NC1CCN(C(=S)Nc2ccc(Cl)cc2)CC1)C1CCCCC1,6.47% (inactive),11.2%,0.251%
C[C@@H]1CCCCO[C@@H](CN(C)C(=O)Nc2cccc3ccccc23)[C@H](C)CN([C@H](C)CO)C(=O)c2cc(NS(C)(=O)=O)ccc2O1,2.97% (inactive),-14.8%,-1.87%
COc1ccc(S(=O)(=O)N2CCCCCC2)cc1C(=O)N(C)Cc1cccc(OC)c1OC,-11.5% (inactive),-16.8%,3.6%
CCCNC(=O)Nc1ccc2c(c1)C(=O)N(C)C[C@H](OC)[C@H](C)CN(Cc1ccncc1)[C@H](C)CO2,1.74% (inactive),6.36%,-1.58%
COc1ccc(Cl)cc1NC(=O)C(C)N1CCc2ccccc21 (centres undefined),-31% (active),-24.4%,-3.11%
O=C(C[C@H]1C[C@H]2c3cc(NC(=O)C4CCOCC4)ccc3O[C@H]2[C@@H](CO)O1)NCC1CC1,2.89% (inactive),8.38%,-2.18%
O=C(NCCc1c[nH]c2ccccc12)C1CCN(Cc2ccc(Br)cc2)CC1,-52.8% (inactive),-78.6%,-12.4%
Cn1c(SCC(=O)Nc2nccs2)nnc1-c1cccnc1,11.6% (inactive),16.8%,-1.48%
COc1ccc(-c2cc3nc(NCCOc4ccccc4)ccn3n2)cc1,-7.79% (inactive),-16.3%,16.5%
Cc1nn(-c2ccc(F)cc2)c(Cl)c1/C=C(/CCC(=O)O)c1nc2ccccc2s1,-52.2% (inactive),-75.8%,-17.8%
Cc1cc(C)c2c(-c3ccc(F)cc3)c(C#N)c(=O)n(C)c2n1,2.75% (inactive),5.62%,-1.52%
C[C@H](CO)N1C[C@H](C)[C@@H](CN(C)Cc2ccc3c(c2)OCO3)OCCCC[C@H](C)Oc2ccc(NC(=O)Nc3ccc(C(F)(F)F)cc3)cc2C1=O,7.88% (inactive),-5.08%,3.82%
COc1ccc(C#Cc2ccc([C@H]3[C@@H](CO)N4CCCCN(S(=O)(=O)c5cn(C)cn5)C[C@H]34)cc2)cc1,-58.4% (inactive),-77.4%,-16.4%
CS(=O)(=O)N1CCCCN2[C@H](CO)[C@H](c3ccc(-c4cccc(C#N)c4)cc3)[C@H]2C1,-2.77% (inactive),2.86%,1.13%
